# According to the antibiotic and cytotoxicity screens of Wong et al. (2023):
# The campaign covered roughly 39,000 compounds. About 1,500 (3.8%) were called active. The list comes from a sample in which actives are over-represented; it also holds similar structures and randomly drawn compounds.
# Tested on: HSkMC (human skeletal muscle cells)
# Experiment: cytotoxicity call (relative viability < 0.9)
# Conditions: 10 µM
row,Compound,cytotoxicity call
1,C[C@H](CO)N1C[C@H](C)[C@H](CN(C)Cc2ccc(Oc3ccccc3)cc2)Oc2ccc(NC(=O)Nc3ccccc3)cc2CC1=O,inactive
2,CC(C)NC(=O)N1Cc2cc(C(=O)NC3Cc4ccccc4C3)nc(-c3cccc(-c4cccnc4)c3)c2[C@H]1CCO,active
3,CN(C)CC#Cc1ccc([C@@H]2[C@@H](CO)N3CCCCN(C(=O)CN(C)C)C[C@@H]23)cc1,inactive
4,COc1ccc(CN(C)C[C@@H]2OCCCC[C@@H](C)Oc3ccc(NS(=O)(=O)c4ccc(F)cc4)cc3C(=O)N([C@H](C)CO)C[C@@H]2C)cc1,inactive
5,C[C@@H]1CN([C@H](C)CO)C(=O)c2cc(NC(=O)Cc3cn(C)c4ccccc34)ccc2O[C@@H]1CN(C)Cc1ccc(Oc2ccccc2)cc1,inactive
6,COc1ccc(cc1)S(=O)(=O)N1C[C@]2(C1)CN([C@@H](CO)c1c2c2ccc(cc2n1C)OC)C(=O)CN(C)C,inactive
7,C[C@@H]1CN([C@H](C)CO)C(=O)Cc2cc(NC(=O)Nc3ccccc3)ccc2O[C@@H]1CN(C)Cc1ccc(C(F)(F)F)cc1,active
8,C[C@@H]1CN([C@H](C)CO)C(=O)Cc2cc(NS(C)(=O)=O)ccc2O[C@H]1CN(C)Cc1ccc(C(F)(F)F)cc1,inactive
9,COc1ccc(CN(C)C[C@H]2Oc3ccc(NC(=O)Nc4ccc(C(F)(F)F)cc4)cc3C(=O)N([C@@H](C)CO)C[C@H]2C)cc1,active
10,C[C@H](CO)N1C[C@H](C)[C@@H](CN(C)C(=O)Nc2cccc3ccccc23)Oc2c(NC(=O)Nc3ccc(C(F)(F)F)cc3)cccc2C1=O,inactive
11,Cc1nc2cc(C)c(C)cc2s1,inactive
12,Cc1noc(C)c1NC(=O)Nc1ccc2c(c1)C(=O)N([C@@H](C)CO)C[C@H](C)[C@@H](CN(C)Cc1ccncc1)OCCCC[C@@H](C)O2,inactive
13,C[C@@H]1CCCCO[C@H](CN(C)S(=O)(=O)c2cn(C)cn2)[C@@H](C)CN([C@@H](C)CO)C(=O)c2cc(NC(=O)Nc3cccc4ccccc34)ccc2O1,inactive
14,Cc1ccc(S(=O)(=O)Nc2ccc3c(c2)C(=O)N([C@H](C)CO)C[C@H](C)[C@H](CN(C)Cc2ccc(C(F)(F)F)cc2)O3)cc1,inactive
15,C[C@H]1CN([C@@H](C)CO)C(=O)c2cccc(NC(=O)Nc3ccc(C(F)(F)F)cc3)c2O[C@@H]1CN(C)Cc1ccccc1,active
16,CCCNC(=O)N(C)C[C@@H]1Oc2cc(C#Cc3cccc(F)c3)ccc2S(=O)(=O)N([C@H](C)CO)C[C@@H]1C,inactive
17,O=C(C[C@H]1C[C@H]2c3cc(NS(=O)(=O)c4ccc(F)cc4)ccc3O[C@H]2[C@@H](CO)O1)NCc1ccc(Oc2ccccc2)cc1,active
18,COc1ccc(S(=O)(=O)N2C[C@@H](O)COC[C@@H]3O[C@H](CC(=O)NCCCN4CCOCC4)CC[C@H]32)cc1,inactive
19,CC(C)NC(=O)Nc1ccc2c(c1)C(=O)N(C)[C@H]1CC[C@@H](CC(=O)NCc3ccc(F)cc3)O[C@@H]1CO2,inactive
20,C[C@H]1CN([C@@H](C)CO)C(=O)c2cc(NC(=O)Nc3ccc(F)cc3)ccc2O[C@@H]1CN(C)C(=O)Nc1cccc2ccccc12,inactive
21,C[C@H]1CN([C@@H](C)CO)C(=O)c2cccc(NS(=O)(=O)c3cccs3)c2O[C@@H]1CN(C)S(=O)(=O)c1cn(C)cn1,inactive
22,C[C@@H]1CCCCO[C@@H](CN(C)Cc2ccc(C(F)(F)F)cc2)[C@H](C)CN([C@@H](C)CO)C(=O)c2cc(NC(=O)NC3CCCCC3)ccc2O1,inactive
23,C[C@@H]1CCCCO[C@@H](CN(C)C(=O)Nc2cccc3ccccc23)[C@H](C)CN([C@@H](C)CO)C(=O)c2cc(NC(=O)NC3CCCCC3)ccc2O1,inactive

row,Compound,cytotoxicity call
1,C[C@H](CO)N1C[C@H](C)[C@@H](CN(C)C(=O)Nc2cccc3ccccc23)OCCCC[C@H](C)Oc2ccc(NC(=O)C3CCCCC3)cc2C1=O,inactive
2,O=c1cc(O)nc[nH]1,inactive
3,C[C@H]1CCCCO[C@H](CN(C)Cc2ccc(Cl)c(Cl)c2)[C@@H](C)CN([C@@H](C)CO)C(=O)c2cc(NS(=O)(=O)c3ccc(F)cc3)ccc2O1,active
4,CCCNC(=O)Cc1nnc[nH]1,inactive
5,O=C(C[C@@H]1CC[C@H]2NC[C@H](O)COC[C@@H]2O1)NCCN1CCCC1,inactive
6,COc1ccc(C#Cc2ccc3c(c2)[C@]2(C(=O)N3)[C@H](C(=O)O)[C@H]3C(=O)O[C@H](c4ccccc4)[C@H](c4ccccc4)N3[C@@H]2c2ccccc2OCCO)cc1,inactive
7,C[C@@H]1CCCCO[C@H](CN(C)C(=O)CCC(F)(F)F)[C@@H](C)CN([C@H](C)CO)C(=O)c2cc(NC(=O)Cc3ccccc3)ccc2O1,inactive
8,C[C@H](CO)N1C[C@H](C)[C@@H](CN(C)S(=O)(=O)c2cn(C)cn2)Oc2ccc(NC(=O)NC3CCCCC3)cc2C1=O,inactive
9,Cc1ccc(Oc2ccc(CN)cc2)cc1,inactive
10,O=C(C=CC=Cc1ccc2c(c1)OCO2)N1CCCCC1,inactive
11,C[C@@H]1CN([C@H](C)CO)C(=O)c2cc(NC(=O)Nc3ccc4c(c3)OCO4)ccc2O[C@@H](C)CCCCO[C@@H]1CN(C)Cc1ccc(Cl)c(Cl)c1,inactive
12,CC[C@@]1(O)C[C@H](O[C@H]2C[C@H](N(C)C)[C@H](O[C@H]3C[C@H](O)[C@H](O[C@H]4CCC(=O)[C@H](C)O4)[C@H](C)O3)[C@H](C)O2)c2c(cc3c(c2O)C(=O)c2c(O)cccc2C3=O)[C@H]1C(=O)OC,active
13,CC(=O)Nc1ncc([N+](=O)[O-])s1,inactive
14,C[C@H]1CN([C@@H](C)CO)C(=O)c2cccc(NC(=O)Nc3ccc(F)cc3)c2O[C@@H]1CN(C)Cc1ccc(Cl)c(Cl)c1,active
15,COc1ccc(C#Cc2ccc3c(c2)[C@]2(C(=O)N3)[C@H](c3ccccc3OCCO)N3[C@H](c4ccccc4)[C@H](c4ccccc4)OC(=O)[C@H]3[C@@H]2C(=O)NC[C@H](O)c2ccccc2)cc1,inactive
16,C[C@H](CO)N1C[C@H](C)[C@H](CN(C)Cc2ccc(Cl)c(Cl)c2)Oc2ccc(NS(=O)(=O)c3ccc(F)cc3)cc2C1=O,inactive
17,C[C@@H]1CN([C@H](C)CO)C(=O)c2cc(Br)cnc2O[C@@H]1CN(C)S(=O)(=O)c1ccc(F)cc1,inactive
18,C[C@@H]1CCCCO[C@@H](CN(C)Cc2ccccc2)[C@@H](C)CN([C@H](C)CO)C(=O)c2cc(NC(=O)Nc3ccc(C(F)(F)F)cc3)ccc2O1,inactive
19,C[C@@H]1CCCCO[C@H](CN(C)C(=O)Nc2ccc3c(c2)OCO3)[C@@H](C)CN([C@@H](C)CO)C(=O)c2cc(NS(=O)(=O)c3cccs3)ccc2O1,inactive
20,Cc1ccc(S(=O)(=O)Nc2ccc3c(c2)CC(=O)N([C@H](C)CO)C[C@H](C)[C@H](CN(C)Cc2ccc(C(F)(F)F)cc2)O3)cc1,active
21,CC(C)NC(=O)Nc1ccc2c(c1)CC(=O)N([C@H](C)CO)C[C@H](C)[C@H](CN(C)S(=O)(=O)c1ccc(Cl)cc1)O2,inactive
22,C[C@@H]1CCCCO[C@H](CN(C)C(=O)NC2CCCCC2)[C@@H](C)CN([C@@H](C)CO)C(=O)c2cc(NC(=O)Nc3ccc(C(F)(F)F)cc3)ccc2O1,inactive
23,C[C@@H]1CN([C@@H](C)CO)S(=O)(=O)c2ccc(C#CC3(O)CCCC3)cc2O[C@@H]1CN(C)C(=O)Cc1cccnc1,inactive

row,Compound,cytotoxicity call
1,C[C@H](CO)N1C[C@H](C)[C@@H](CN(C)Cc2ccc(Cl)c(Cl)c2)Oc2c(NC(=O)c3ccc(-c4nccs4)cc3)cccc2C1=O,inactive
2,C[C@H]1CN([C@@H](C)CO)C(=O)c2cccc(NC(=O)Nc3ccc4c(c3)OCO4)c2O[C@H]1CN(C)S(=O)(=O)c1cn(C)cn1,inactive
3,C[C@H]1CN([C@@H](C)CO)C(=O)Cc2cc(NC(=O)C3CCCCC3)ccc2O[C@H]1CN(C)Cc1ccc(Oc2ccccc2)cc1,active
4,CN(C)C(=O)C[C@@H]1CC[C@@H]2[C@H](COC[C@H](O)CN2S(=O)(=O)c2ccc(Oc3ccccc3)cc2)O1,inactive
5,COc1ccc(S(=O)(=O)N2CC(NC(=O)Cn3ccc(=O)n(C)c3=O)C2)cc1,inactive
6,CO/N=C(\C(=O)N[C@@H]1C(=O)N2C(C(=O)O)=C(C)CS[C@H]12)c1csc(N)n1,inactive
7,COc1ccc(CN(C)C[C@@H]2Oc3ccc(NC(=O)CCN4CCOCC4)cc3CC(=O)N([C@@H](C)CO)C[C@@H]2C)cc1,inactive
8,CC1(C)[C@H]2CC[C@@]1(C)c1nn(-c3ccccc3)c(C(F)(F)F)c12,inactive
9,Cc1noc(C)c1NC(=O)Nc1ccc2c(c1)C(=O)N([C@@H](C)CO)C[C@@H](C)[C@@H](CN(C)C(=O)C1CCCCC1)OCCCC[C@H](C)O2,inactive
10,COc1ccc2c3c([nH]c2c1)[C@@H](CO)N(CC1CCCCC1)C[C@]13CN(C1)C(=O)Nc1cccc(c1)F,inactive
11,C[C@@H]1CN([C@H](C)CO)S(=O)(=O)c2ccc(C#Cc3ccccc3)cc2O[C@@H]1CN(C)S(C)(=O)=O,inactive
12,Cc1ccc(-n2nc(C(C)(C)C)cc2NC(=O)Nc2ccc(OCCN3CCOCC3)c3ccccc23)cc1,active
13,C=C(C)C1CCC2(C(=O)O)CCC3(C)C(CCC4C5(C)CCC(O)C(C)(C)C5CCC43C)C12 (centres undefined),inactive
14,C[C@H]1CN([C@@H](C)CO)C(=O)Cc2cc(NS(=O)(=O)c3ccc(Cl)cc3)ccc2O[C@@H]1CN(C)Cc1ccc(Oc2ccccc2)cc1,active
15,C=C(C)C1CCC2(CO)CCC3(C)C(CCC4C5(C)CCC(O)C(C)(C)C5CCC43C)C12 (centres undefined),active
16,COc1ccc(NC(=O)N2C[C@H](O)COC[C@H]3O[C@@H](CC(=O)NCc4ccccc4OC)CC[C@@H]32)cc1,inactive
17,C[C@@H]1CN([C@H](C)CO)C(=O)c2cccc(NC(=O)CCCCCC(=O)Nc3ccccc3N)c2O[C@H]1CN(C)C(=O)Nc1ccccc1,inactive
18,CC(C)NC(=O)N(C)C[C@@H]1Oc2ccc(NC(=O)Nc3ccc4c(c3)OCO4)cc2C(=O)N([C@@H](C)CO)C[C@H]1C,inactive
19,C[C@@H]1CCCCO[C@@H](CN(C)CC2CCCCC2)[C@@H](C)CN([C@H](C)CO)C(=O)c2cc(NC(=O)NC3CCCCC3)ccc2O1,inactive
20,Cc1ccccc1S(=O)(=O)N(C)C[C@@H]1Oc2ccc(NC(=O)Nc3cccc(C(F)(F)F)c3)cc2CC(=O)N([C@@H](C)CO)C[C@@H]1C,active
21,C[C@H]1CN([C@@H](C)CO)C(=O)Cc2cc(NC(=O)Nc3cccc4ccccc34)ccc2O[C@@H]1CN(C)Cc1ccc(C(=O)O)cc1,inactive
22,COc1ccc2c3c(n(c2c1)C)[C@H](CO)N(Cc1ccccc1F)C[C@]13CN(C1)C(=O)C1CCOCC1,inactive
23,C[C@H]1CCCCO[C@@H](CN(C)C(=O)NC2CCCCC2)[C@@H](C)CN([C@@H](C)CO)C(=O)c2cc(NC(=O)Nc3ccc(F)cc3)ccc2O1,inactive
